Experimental data reported in PubChem BioAssay (NCATS).
Results filed as inconclusive are left out. Unmarked numbers belong to inactive results. Activity calls are given as the source filed them. The call rests on the fitted dose curve; in most records, active means well fitted curve in the direction sought with a large enough effect; inconclusive means small, poorly fitted or top-dose-only effect, or another doubt; inactive means no such curve, though single readings can be large; an effect the other way counts as inactive or inconclusive.

Test system: not listed separately
Experiment: Confirmatory screen NINDS Rhodamine qHTS for Zika virus inhibitors (AID 1347161); further: nearly all actives have a fitted effect of over 60% in size; further: potency means the concentration at half of the fitted maximal effect;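 on activity change, negative = inhibition: purified Zika NS2B-NS3 protease with linked NS2B cofactor domain and Rhodamine110 peptide substrate; plate controls were no-inhibitor control for no effect and no-enzyme control for full effect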
Conditions: purified enzyme assay, Rhodamine110 substrate fluorescence, 15 min; series mostly up to 114 µM; activity change, negative = inhibition: at the top concentration
How it was run: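 Purified NS2B-NS3 protease with the NS2B hydrophilic domain joined by a flexible linker (25 nM) in 10 mM Tris-HCl pH 8.0, 0.01% Tween 20, preincubated 15 min at RT with compound; Rhodamine110 peptide substrate 1.5 µM; fluorescence change over 15 min; 4-parameter Hill fit.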

Row | SMILES | Potency | activity change, negative = inhibition [%]
1 | CN(C)CC(=O)N1CCC(c2ccc(NC(=O)c3ncc(C#N)[nH]3)c(C3=CCCCC3)c2)CC1 | 9.87 µM (active) | 
2 | CCCCCCCCc1ccc(CCC(N)(CO)CO)cc1 |  | 590
3 | CC(C)c1cc(C(C)C)c(CC(=O)NS(=O)(=O)Oc2c(C(C)C)cccc2C(C)C)c(C(C)C)c1 | 2.21 µM (active) | 
4 | Cc1ccc(-n2[nH]c(C)c(N=Nc3cccc(-c4cccc(C(=O)O)c4)c3O)c2=O)cc1C | 2.21 µM (active) | 
5 | O=c1c(O)c(-c2ccc(O)c(O)c2)oc2cc(O)ccc12 | 44.7 µM (active) | 
6 | COc1ccc(S(=O)(=O)Nc2cc(-c3c(O)ccc4ccccc34)c(O)c3ccccc23)cc1 | 8.77 µM (active) | 

Test system: Zika virus NS2B-NS3 protease (linked)
Experiment: 384 well plate NINDS AMC confirmatory qHTS for Zika virus inhibitors (AID 1347163); further: nearly all actives have a fitted effect of over 50% in size; further: potency means the concentration at half of the fitted maximal effect;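 on activity change, negative = inhibition: linked protease at 5 30 or 60 nM final depending on run; fluorescence of AMC released from Ac-VKTGKR-AMC peptide cleaved by the protease; top concentration of the series differs between compounds; 0% = no-inhibitor control and -100% = no-enzyme control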
Conditions: Recombinant NS2B-NS3 protease, Ac-VKTGKR-AMC fluorescence; series mostly up to 1 mM; activity change, negative = inhibition: at the top concentration
How it was run: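 Enzyme (5, 30 or 60 nM final) first met test compounds for ~15 min. The AMC-tagged peptide Ac-VKTGKR-AMC followed at 30 microM. Fluorescence was then recorded at 25 min and scaled against no-enzyme and no-inhibitor wells.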

Row | SMILES | Potency | activity change, negative = inhibition [%]
7 | CCCCCCCCc1ccc(CCC(N)(CO)CO)cc1 | 70.8 µM (active) | 
8 | CC(C)c1cc(C(C)C)c(CC(=O)NS(=O)(=O)Oc2c(C(C)C)cccc2C(C)C)c(C(C)C)c1 | 3.16 µM (active) | 
9 | Cc1ccc(-n2[nH]c(C)c(N=Nc3cccc(-c4cccc(C(=O)O)c4)c3O)c2=O)cc1C | 178 µM (active) | 
10 | O=c1c(O)c(-c2ccc(O)c(O)c2)oc2cc(O)ccc12 |  | 245
11 | COc1ccc(S(=O)(=O)Nc2cc(-c3c(O)ccc4ccccc34)c(O)c3ccccc23)cc1 | 31.6 µM (active) | 

Test system: Zika virus NS2B-NS3 protease (linked construct)
Experiment: 384 well plate NINDS Rhodamine confirmatory qHTS for Zika virus inhibitors (AID 1347164); further: nearly all actives have a fitted effect of over 65% in size; further: potency means the concentration at half of the fitted maximal effect;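 on activity change, negative = inhibition: top concentration of the series differs between compounds; plate controls were no-inhibitor control for no effect and no-enzyme control for full effect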
Conditions: rhodamine-110 peptide substrate fluorescence; series mostly up to 100 µM; activity change, negative = inhibition: at the top concentration
Excerpt: Description: Assay Submitters (PI): Avindra Nath, Ph.D., National Institute of Neurological Disorders and Stroke (NINDS), Bethesda, MD Radhakrishnan Padmanabhan, Ph.D., Georgetown University (GU), Washington D.C. Zika Virus causes congenital defects, including microcephaly and is associated with Guillain-Barre syndrome, eningoencephalitis and myelitis in infected adult. […] Using a target-based approach, we hope to establish a screening paradigm to uncover novel, cell-active NS2B-NS3 protease (Zika Virus) specific inhibitors from NCATS' collection of small molecules using qHTS. […] Four assay panel was created to identify potential Zika Virus inhibitors. Namely, (1) GU unlinked NS2B-NS3 AMC tagged protease qHTS, (2) GU unlinked NS2B-NS3 Rhodamine tagged protease qHTS, (3) NINDS linked NS2B-NS3 AMC tagged protease qHTS, (4) NINDS linked NS2B-NS3 Rhodamine tagged protease qHTS. Active compounds are validated using a secondary assay in 384 well plate format. Early Translation Branch (ETB) National Center for Advancing Translational Sciences (NCATS), Rockville, MD National Institute of Health (NIH), Bethesda, Maryland
384-well NINDS Rhodamine Assay: The protease was diluted to 7.5 nM, 40.9 nM, or 82 nM in assay buffer and dispensed into a 96-well PCR plate (Applied Biosystems); 20 or 22 microL was transferred to a black 384-well assay plate (final protease concentration of 5 nM, 30 nM, or 60 nM, respectively). Compounds (3 microL, 1 microM - 10 mM, DMSO) were diluted and transferred to the assay plate (final concentrations ranged from 100 nM to 1 mM). Compounds were incubated with protease for ~15 minutes. The substrate, Rhodamine 110 (Ac-LKRR-Rd; Genscript), was dissolved in DMSO to a concentration of 6 mM and further diluted into assay buffer to a working concentration of 180 microM, then dispensed into a 384-well preparation plate (Eppendorf). A multichannel repeat pipettor was used to add 3 or 5 microL of substrate to the assay plate to give a final concentration of 10 microM. The plate was incubated in the dark at room temperature. After 25 minutes, the fluorescence intensity (excitation: 485 nm, emission: 538 nm) was measured and normalized to no-enzyme and no-inhibitor controls. Aprotinin39 (VWR) was used as an intraplate control.

Row | SMILES | activity change, negative = inhibition | Potency
12 | CCCCCCCCc1ccc(CCC(N)(CO)CO)cc1 | 9220% [at 1 mM] | 
13 | CC(C)c1cc(C(C)C)c(CC(=O)NS(=O)(=O)Oc2c(C(C)C)cccc2C(C)C)c(C(C)C)c1 | -51.8% | 
14 | Cc1ccc(-n2[nH]c(C)c(N=Nc3cccc(-c4cccc(C(=O)O)c4)c3O)c2=O)cc1C |  | 7.94 µM (active)
15 | O=c1c(O)c(-c2ccc(O)c(O)c2)oc2cc(O)ccc12 |  | 316 µM (active)
16 | COc1ccc(S(=O)(=O)Nc2cc(-c3c(O)ccc4ccccc34)c(O)c3ccccc23)cc1 |  | 44.7 µM (active)

Test system: not listed separately
Experiment: Vero cells viability qHTS for Zika virus inhibitors (AID 1347167); further: on the % scale 0 is the no-effect control and ±100 the full control effect
Conditions: cytotoxicity counter-screen (Zika); series mostly up to 45.9 µM; activity change, negative = cytotoxicity: at the top concentration
Excerpt: Avindra Nath, Ph.D., National Institute of Neurological Disorders and Stroke (NINDS), Bethesda, MD
Radhakrishnan Padmanabhan, Ph.D., Georgetown University (GU), Washington D.C.
Zika Virus causes congenital defects, including microcephaly and is associated with Guillain-Barre syndrome, eningoencephalitis and myelitis in infected adult. […] Using a target-based approach, we hope to establish a screening paradigm to uncover novel, cell-active NS2B-NS3 protease (Zika Virus) specific inhibitors from NCATS' collection of small molecules using qHTS.
Four assay panel was created to identify potential Zika Virus inhibitors. Namely, (1) GU unlinked NS2B-NS3 AMC tagged protease qHTS, (2) GU unlinked NS2B-NS3 Rhodamine tagged protease qHTS, (3) NINDS linked NS2B-NS3 AMC tagged protease qHTS, (4) NINDS linked NS2B-NS3 Rhodamine tagged protease qHTS. Identified inhibitors were screened against the Vero and HepG2 cell viability assays using CellTiter Glo to exclude cytotoxic compounds.
Early Translation Branch (ETB)
National Center for Advancing Translational Sciences (NCATS), Rockville, MD
National Institute of Health (NIH), Bethesda, Maryland
Vero and HepG2 Cell Viability Assay:
Vero and HepG2 cell cytotoxicity were determined using a luminescent readout with CellTiter Glo reagent (Promega, Madison, WI), which is based on measuring the ATP content within cells. Briefly, 4 microL of Vero or HepG2 cells at 2.5 x 10^5 cells/mL in DMEM containing 4% FBS were dispensed into 1536-well solid bottom tissue treated white plate using a Multidrop Combi dispenser (Thermo Scientific). Plates were incubated at 37 degrees C, 95% humidity, and 5% CO2 overnight to allow for cell attachment. Compounds were dissolved in DMSO at different concentrations and transferred via pintool (Wako Automation), for a final concentration of 0.029 µM - 57 microM. Plates were again incubated for 24 to 48 hours, followed by a 2 microL addition of CellTiter Glo. Finally, plates were incubated for 30 minutes at 37 degrees C and 5% CO2 before being read on a ViewLux (Perkin Elmer) for luminescence.

Row | SMILES | activity change, negative = cytotoxicity [%]
17 | CC(C)c1cc(C(C)C)c(CC(=O)NS(=O)(=O)Oc2c(C(C)C)cccc2C(C)C)c(C(C)C)c1 | -5.7
18 | Cc1ccc(-n2[nH]c(C)c(N=Nc3cccc(-c4cccc(C(=O)O)c4)c3O)c2=O)cc1C | -5.45
19 | COc1ccc(S(=O)(=O)Nc2cc(-c3c(O)ccc4ccccc34)c(O)c3ccccc23)cc1 | -9.32
